Data taken from PubChem BioAssay (EPA / NIEHS).
The source made the active and inactive calls. How the source made its calls: active means hit-call score of the fitted dose curve at least 0.9, where 1 is the maximum; inactive means score below 0.9.

What was measured:
Conditions in all cases: mRNA level, 48 h; actives raise or lower the signal
[1] = read-out: ATP-citrate lyase (ACLY), ACLY (gene 47); assay: LTEA_HepaRG_ACLY: Life Technologies and Expression Analysis (LTEA) Assay for ATP-citrate lyase (ACLY) using HepaRG (AID 2283466)
In short: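 ACLY mRNA quantified by qRT-PCR on Fluidigm arrays against three housekeeping genes, after 48 h chemical treatment of HepaRG cells (top concentration 100 uM, half-log steps, 0.5% DMSO vehicle). Up- or down-regulation fitted relative to DMSO.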

[2] = read-out: Peroxisomal acyl-coenzyme A oxidase 1 (ACOX1) gene, ACOX1 (gene 51); assay: LTEA_HepaRG_ACOX1: Life Technologies and Expression Analysis (LTEA) Assay for Peroxisomal acyl-coenzyme A oxidase 1 (ACOX1) gene using HepaRG (AID 2283467)
In short: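 ACOX1 transcript levels were quantified by TaqMan qRT-PCR against three housekeeping genes after 48 h chemical exposure of differentiated human HepaRG cells. Exposure used eight half-log steps topping at 100 uM, 0.5% DMSO vehicle, in duplicate. Bidirectional curve fits were made relative to DMSO.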

[3] = read-out: Alkaline Phosphatase, Placental (ALPP) gene, ALPP (gene 250); assay: LTEA_HepaRG_ALPP: Life Technologies and Expression Analysis (LTEA) Assay for Alkaline Phosphatase, Placental (ALPP) gene using HepaRG (AID 2283468);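 on AC50: differentiated human HepaRG liver cells in serum-free induction medium; ALPP transcript by TaqMan qRT-PCR normalized to ACTB GAPDH and POLR2A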
In short: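 Using human liver HepaRG cells, chemicals are tested in duplicate over 48 h at half-log concentrations topping at 100 uM; phenobarbital 1 mM serves as induction control. ALPP mRNA change by qRT-PCR, bidirectional fit against vehicle.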

[4] = read-out: Bcl-2 (BAD) gene, BAD (gene 572); assay: LTEA_HepaRG_BAD: Life Technologies and Expression Analysis (LTEA) Assay for Bcl-2 (BAD) gene using HepaRG (AID 2283469)
In short: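 Read-out: qRT-PCR of BAD mRNA, normalized to three housekeeping genes. Human HepaRG cultures got 48 h chemical exposure in 0.5% DMSO, duplicate eight-point half-log series topping at 100 uM. Gain or loss of signal fitted versus DMSO vehicle.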

[5] = read-out: Bcl-2 (BAX) gene, BAX (gene 581); assay: LTEA_HepaRG_BAX: Life Technologies and Expression Analysis (LTEA) Assay for Bcl-2 (BAX) gene using HepaRG (AID 2283470)
In short: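 Cells were thawed, plated for 48 h, moved to serum-free induction medium and dosed for 48 h (highest concentration 100 uM, half-log steps, 0.5% DMSO). Total RNA was then analysed for BAX expression by qRT-PCR.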

[6] = read-out: adenosine kinase (ADK) gene, ADK (gene 132); assay: LTEA_HepaRG_ADK: Life Technologies and Expression Analysis (LTEA) Assay for adenosine kinase (ADK) gene using HepaRG (AID 2283471)
In short: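 HepaRG (human liver), 48 h chemical exposure, 8-pt half-log series, top 100 uM, 0.5% DMSO vehicle. Readout: ADK mRNA by qRT-PCR vs housekeeping genes; bidirectional curve fit relative to DMSO baseline.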

[7] = read-out: Alpha-fetoprotein (AFP) gene, AFP (gene 174); assay: LTEA_HepaRG_AFP: Life Technologies and Expression Analysis (LTEA) Assay for Alpha-fetoprotein (AFP) gene using HepaRG (AID 2283472);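 on AC50: AFP transcript by TaqMan qRT-PCR normalized to ACTB GAPDH and POLR2A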
In short: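 Chemicals were tested on differentiated HepaRG cells for 48 hours at eight concentrations up to 100 uM, with 0.5% DMSO as vehicle. AFP expression was then quantified by qRT-PCR and analyzed for gain or loss relative to DMSO.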

BCL2L11 (gene 10018) = assay: LTEA_HepaRG_BCL2L11: Life Technologies and Expression Analysis (LTEA) Assay for Bcl-2 (BCL2L11) gene using HepaRG (AID 2283473)
In short: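 Human hepatic HepaRG cultures are treated 48 h with test chemicals (maximum 100 uM, 0.5% DMSO vehicle). Expression of BCL2L11 is measured by qRT-PCR against ACTB, GAPDH and POLR2A, with activity in either direction scored relative to vehicle.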

[8] = read-out: Apolipoprotein A-V (APOA5) gene, APOA5 (gene 116519); assay: LTEA_HepaRG_APOA5: Life Technologies and Expression Analysis (LTEA) Assay for Apolipoprotein A-V (APOA5) gene using HepaRG (AID 2283474)
In short: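 Concentration-response of APOA5 expression in HepaRG: eight half-log doses to 100 uM, 48 h, qRT-PCR normalized to ACTB/GAPDH/POLR2A, bidirectional fitting with 0.5% DMSO as baseline.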

[9] = read-out: Apoptosis regulator Bcl-2 (Homo sapiens) (UniProt P10415); assay: LTEA_HepaRG_BCL2: Life Technologies and Expression Analysis (LTEA) Assay for Bcl-2 gene using HepaRG (AID 2283475);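 further: BCL2 transcript by TaqMan qRT-PCR normalised to ACTB GAPDH and POLR2A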
In short: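 Plated human HepaRG cells are exposed to test chemicals for 48 h across eight concentrations from 100 uM downward in half-log steps (0.5% DMSO). BCL2 expression is then measured by qRT-PCR with housekeeping normalisation and fitted bidirectionally against vehicle.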

Measured: AC50

Apoptosis regulator Bcl-2 (Homo sapiens), sequence (P10415 whole entry, looked up): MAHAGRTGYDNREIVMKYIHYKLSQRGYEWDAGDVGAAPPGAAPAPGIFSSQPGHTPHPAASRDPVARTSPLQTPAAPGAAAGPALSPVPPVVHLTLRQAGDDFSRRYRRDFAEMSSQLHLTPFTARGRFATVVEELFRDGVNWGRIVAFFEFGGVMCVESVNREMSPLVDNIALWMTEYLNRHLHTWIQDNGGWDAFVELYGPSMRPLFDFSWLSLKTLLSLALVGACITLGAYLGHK

CNc1cnn(-c2cccc(C(F)(F)F)c2)c(=O)c1Cl
active: [7] 22 µM
inactive: all other assays above

CC(C1CC1)C(O)(Cn1cncn1)c1ccc(Cl)cc1 (stereo not drawn)
active: [1] 31.7 µM | [7] 20.5 µM
not listed: [3] | [5]
inactive: all other assays above

CC(Oc1cccc(Cl)c1)C(=O)O (stereo not drawn)
not listed: [5]
inactive: all other assays above

CC(C)N(C(=O)SCC(Cl)=C(Cl)Cl)C(C)C
not listed: [5]
inactive: all other assays above

CON=C(C(=O)OC)c1ccccc1CON=C(C)c1cccc(C(F)(F)F)c1
not listed: [5]
inactive: all other assays above

CC(COc1ccc(Oc2ccccc2)cc1)Oc1ccccn1 (stereo not drawn)
active: [7] 38.9 µM
not listed: [5]
inactive: all other assays above

CCc1cccc(CC)c1N(COC)C(=O)CCl
not listed: [5]
inactive: all other assays above

CCCCSP(=O)(SCCCC)SCCCC
active: [7] 50 µM
not listed: [5]
inactive: all other assays above

CN1COCN(Cc2cnc(Cl)s2)C1=N[N+](=O)[O-]
not listed: [5]
inactive: all other assays above

CCOP(=S)(Oc1cnc(C(C)(C)C)nc1)OC(C)C (stereo not drawn)
active: [1] 85.6 µM | [2] 2.27 µM | [7] 19.4 µM
not listed: [5]
inactive: all other assays above

CCc1cccc(C)c1N(C(=O)CCl)C(C)COC (stereo not drawn)
active: [7] 77.1 µM
not listed: [1] | [5]
inactive: all other assays above

O=[N+]([O-])c1cc(C(F)(F)F)c(Cl)c([N+](=O)[O-])c1Nc1ncc(C(F)(F)F)cc1Cl
active: [1] 50 µM | [2] 60.2 µM | [3] 9.95 µM | [6] 50 µM | [7] 23 µM | BCL2L11 (gene 10018) 66.3 µM
inactive: [4] | [8] | [9]

C=C(C)[C@H]1Cc2c(ccc3c2O[C@@H]2COc4cc(OC)c(OC)cc4[C@@H]2C3=O)O1
active: [2] 11.7 µM | [3] 0.384 µM | [7] 0.985 µM | BCL2L11 (gene 10018) 1.07 µM | [8] 12.9 µM | [9] 2.94 µM
inactive: [1] | [4] | [6]

CCOC(=O)COc1cc(-c2nn(C)c(OC(F)F)c2Cl)c(F)cc1Cl
not listed: [5]
inactive: all other assays above

CSc1nc(NC(C)C)nc(NC(C)C)n1
active: [7] 50 µM | [8] 50 µM
not listed: [3] | [5]
inactive: all other assays above

CCCSP(=O)(OCC)SCCC
active: [8] 12.9 µM
not listed: [5]
inactive: all other assays above

CCCCN(CC)c1c([N+](=O)[O-])cc(C(F)(F)F)cc1[N+](=O)[O-]
not listed: [5]
inactive: all other assays above

C[Si](Cn1cncn1)(c1ccc(F)cc1)c1ccc(F)cc1
active: [2] 40.9 µM | [3] 50 µM | [7] 25.4 µM | [8] 15.8 µM | [9] 35 µM
inactive: [1] | [6] | BCL2L11 (gene 10018)

CCOP(=S)(OCC)SCCSCC
not listed: [5]
inactive: all other assays above
